Inconclusive results are not listed. Active and inactive are the calls of the source. Calls come from the whole dose curve; as a rule, active = well fitted cell-killing curve with a large enough effect in the repeat runs; inconclusive = weak or mixed curves, or effect the other way; inactive = no such curve, though single readings can be large or run the other way.
experiment: qHTS assay to identify small molecule agonists of the vitamin D receptor (VDR) signaling pathway - cell viability counter screen (AID 743224); details: VDR-bla HEK293T viability, CellTiter-Glo luminescence, 16 h; series mostly up to 62.6 µM; note: nearly all actives have a fitted effect of over 50% in size
Method in brief: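 Compounds were pin-transferred onto VDR-bla cells plated 4 h earlier; following 16 h incubation at 37C, cell viability was quantified by CellTiter-Glo luminescence after 30 min at room temperature.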
% is set by controls: 0 for no effect and ±100 for the full control effect.

Compound	outcome	activity change, negative = cytotoxicity
CCOc1ccccc1OCCN[C@H](C)Cc1ccc(OC)c(S(N)(=O)=O)c1	inactive	–
CC(CN1CC(=O)NC(=O)C1)N1CC(=O)NC(=O)C1 (configuration not stated)	inactive	–
C=COCCCCO	inactive	–
CC(=O)c1ccc2ccc3ccccc3c2c1	inactive	–
CCC(C)SSC(C)CC (configuration not stated)	inactive	–
Cc1ccc(S(=O)(=O)NC(=O)NN2CC3CCCC3C2)cc1 (configuration not stated)	inactive	–
O=C1CC2(CCCC2)CC(=O)N1CCNCC1COc2ccccc2O1 (configuration not stated)	inactive	–
CNCCc1ccccn1	inactive	–
CC[N+](C)(CC)CC	inactive	–
CC(C)(C)NCC(O)COc1cccc2c1CCC(=O)N2 (configuration not stated)	inactive	–
c1coc(Cn2cccc2)c1	inactive	–
CCCCCCCCS(=O)(=O)O	inactive	–
C/C(=N\O)c1ccc(OCC(=O)N2CCCCC2)cc1	inactive	–
Clc1cc(Cl)c(Cl)c(Cl)c1Cl	inactive	–
Cc1cc(C)c(C)c(C)c1	inactive	–
CC1(C)C(=O)C(C)(C)C1=O	inactive	–
Cc1ccc(Br)cc1	inactive	–
C=CCCCCCCCCOC(C)=O	inactive	–
CSC(=O)c1cccc2nnsc12	inactive	–

Compound	outcome	activity change, negative = cytotoxicity
CN(C)c1ccncc1	inactive	–
C=CCN(CC=C)CC=C	inactive	–
CC(C)(O)CCCC1=CCC(C=O)CC1 (configuration not stated)	inactive	–
CC(=O)OC1CCC(C(C)(C)C)CC1 (configuration not stated)	inactive	–
CC/C=C\CCOC(=O)c1ccccc1	inactive	–
O=C(O)P(=O)(O)O	inactive	–
COc1cnc(NS(=O)(=O)c2ccc(N)cc2)nc1	inactive	–
CCCCCCCCCCCCCCCCN(C)C	–	12.1% [at 5.95 µM] (inactive)
CC[C@@]1(c2ccccc2)NC(=O)N(C)C1=O	inactive	–
Cc1cc(O)c(Cl)cc1C	inactive	–
C[C@@H]1CC[C@@]2(OC1)O[C@H]1C[C@H]3[C@@H]4CC[C@H]5C[C@@H](O)CC[C@]5(C)[C@H]4CC(=O)[C@]3(C)[C@H]1[C@@H]2C	–	4.49% [at 5.95 µM] (inactive)
NS(=O)(=O)c1cc2c(cc1C(F)(F)F)NCNS2(=O)=O	inactive	–
CCN(CC)CC	inactive	–
COc1ccc2cc(CCC(C)=O)ccc2c1	inactive	–
CC(=O)OC/C=C(/C)CCC=C(C)C	inactive	–
CCCCN1C(=O)c2ccccc2C1=O	inactive	–
CCC(C)(C)C	inactive	–
Cc1ccc2ccccc2n1	inactive	–
